Laboratory results reported in the supplement of paper PMC6897291.

What was measured:
U-2932 [1] = test: growth inhibition by drug alone (1 - RLU/untreated control) (fraction); higher = stronger inhibition; settings: 177Lu-lilotomab satetraxetan 0 ug/ml
Summary of the method: (§1)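 With or without 18 h pretreatment by a radiolabelled anti-CD37 antibody conjugate (~600 MBq/mg; 0.5 µg/ml RIVA, 1 µg/ml U-2932), RIVA and U-2932 cells were washed and plated at 3,000 cells/well. Pre-printed compound doses were 10/100 nM for RIVA and 10/1,000 nM for U-2932. Growth inhibition uses RealTime-Glo RLU relative to the untreated no-drug wells. The calculation is 1 − RLU/mean of 48 such wells per plate, with reads daily from day 3 after 1 h at 37°C.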

RIVA [2] = test: as above; settings: 177Lu-lilotomab satetraxetan 0 ug/ml
Summary of the method: as §1

U-2932 [3] = test: growth inhibition by drug plus 177Lu-lilotomab satetraxetan (1 - RLU/untreated control) (fraction); higher = stronger inhibition; settings: 177Lu-lilotomab satetraxetan 1 ug/ml
Summary of the method: as §1

RIVA [4] = test: as above; settings: 177Lu-lilotomab satetraxetan 0.5 ug/ml
Summary of the method: as §1

SMILES	growth inhibition by drug alone (U-2932 [1]; 10 nM, time (day): 3)	growth inhibition by drug alone (U-2932 [1]; 10 nM, time (day): 4)	growth inhibition by drug alone (U-2932 [1]; 10 nM, time (day): 5)	growth inhibition by drug alone (U-2932 [1]; 10 nM, time (day): 6)	growth inhibition by drug alone (U-2932 [1]; 1000 nM, time (day): 3)	growth inhibition by drug alone (U-2932 [1]; 1000 nM, time (day): 4)	growth inhibition by drug alone (U-2932 [1]; 1000 nM, time (day): 5)	growth inhibition by drug alone (U-2932 [1]; 1000 nM, time (day): 6)	growth inhibition by drug alone (RIVA [2]; 10 nM, time (day): 3)	growth inhibition by drug alone (RIVA [2]; 10 nM, time (day): 4)	growth inhibition by drug alone (RIVA [2]; 10 nM, time (day): 5)	growth inhibition by drug alone (RIVA [2]; 10 nM, time (day): 6)	growth inhibition by drug alone (RIVA [2]; 100 nM, time (day): 3)	growth inhibition by drug alone (RIVA [2]; 100 nM, time (day): 4)	growth inhibition by drug alone (RIVA [2]; 100 nM, time (day): 5)	growth inhibition by drug alone (RIVA [2]; 100 nM, time (day): 6)	growth inhibition by drug plus 177Lu-lilotomab satetraxetan (U-2932 [3]; 10 nM, time (day): 3)	growth inhibition by drug plus 177Lu-lilotomab satetraxetan (U-2932 [3]; 10 nM, time (day): 4)	growth inhibition by drug plus 177Lu-lilotomab satetraxetan (U-2932 [3]; 10 nM, time (day): 5)	growth inhibition by drug plus 177Lu-lilotomab satetraxetan (U-2932 [3]; 10 nM, time (day): 6)	growth inhibition by drug plus 177Lu-lilotomab satetraxetan (U-2932 [3]; 1000 nM, time (day): 3)	growth inhibition by drug plus 177Lu-lilotomab satetraxetan (U-2932 [3]; 1000 nM, time (day): 4)	growth inhibition by drug plus 177Lu-lilotomab satetraxetan (U-2932 [3]; 1000 nM, time (day): 5)	growth inhibition by drug plus 177Lu-lilotomab satetraxetan (U-2932 [3]; 1000 nM, time (day): 6)	growth inhibition by drug plus 177Lu-lilotomab satetraxetan (RIVA [4]; 10 nM, time (day): 3)	growth inhibition by drug plus 177Lu-lilotomab satetraxetan (RIVA [4]; 10 nM, time (day): 4)	growth inhibition by drug plus 177Lu-lilotomab satetraxetan (RIVA [4]; 10 nM, time (day): 5)	growth inhibition by drug plus 177Lu-lilotomab satetraxetan (RIVA [4]; 10 nM, time (day): 6)	growth inhibition by drug plus 177Lu-lilotomab satetraxetan (RIVA [4]; 100 nM, time (day): 3)	growth inhibition by drug plus 177Lu-lilotomab satetraxetan (RIVA [4]; 100 nM, time (day): 4)	growth inhibition by drug plus 177Lu-lilotomab satetraxetan (RIVA [4]; 100 nM, time (day): 5)	growth inhibition by drug plus 177Lu-lilotomab satetraxetan (RIVA [4]; 100 nM, time (day): 6)
CC(=O)O[C@]1(C(C)=O)CC[C@H]2[C@@H]3C[C@H](C)C4=CC(=O)CC[C@]4(C)[C@H]3CC[C@@]21C [Medroxyprogesterone acetate]	0.141	0.111	0.0166	-0.207	0.107	0.162	0.15	0.056	-0.0698	-0.099	-0.346	-0.679	-0.507	-0.273	-0.35	-0.619	0.0781	0.0764	0.144	0.108	0.102	0.176	0.224	0.336	0.422	0.555	0.543	0.565	0.235	0.389	0.409	0.427
O=c1cc(N2CCOCC2)oc2c(-c3cccc4c3sc3ccccc34)cccc12	0.114	0.0778	-0.0783	-0.126	0.206	0.176	0.0314	-0.00386	0.21	0.183	0.173	-0.0317	-0.363	-0.241	-0.261	-0.43	0.0719	0.131	0.166	0.2	0.312	0.318	0.34	0.421	0.597	0.621	0.62	0.635	0.447	0.499	0.523	0.529
CCOC(=O)C1=C[C@]2(CC)CCCN3CCc4c(n1c1ccccc41)[C@@H]32 [Vinpocetine (Cavinton)]	-0.0944	-0.0619	-0.0289	0.127	0.0303	0.0355	0.0149	0.00297	-0.107	-0.13	-0.129	-0.167	0.0294	-0.03	-0.0621	-0.112	-0.0659	-0.0355	-0.00313	0.159	0.000715	0.0172	0.0304	0.134	0.457	0.533	0.549	0.545	0.362	0.396	0.4	0.377
CCOc1cc2ncc(C#N)c(Nc3ccc(OCc4ccccn4)c(Cl)c3)c2cc1NC(=O)/C=C/CN(C)C [Neratinib (HKI-272)]	-0.0556	-0.0442	-0.0146	0.0157	-0.0267	-0.00012	-0.0352	-0.0269	-0.145	-0.144	-0.165	-0.233	-0.0145	-0.0628	-0.098	-0.14	-0.0172	-0.00319	0.0327	0.194	-0.0673	0.003	0.00224	0.0815	0.358	0.498	0.529	0.541	0.367	0.422	0.425	0.419
Cc1nc(Nc2ncc(C(=O)Nc3c(C)cccc3Cl)s2)cc(N2CCN(CCO)CC2)n1	-0.00248	-0.0473	-0.15	-0.0827	0.487	0.65	0.693	0.752	0.376	0.323	0.282	0.128	0.779	0.826	0.856	0.867	-0.0537	-0.0412	-0.0107	0.0287	0.607	0.75	0.816	0.88	0.558	0.581	0.582	0.575	0.838	0.89	0.901	0.91
COc1cc2nccc(Oc3ccc(NC(=O)Nc4cc(C)on4)c(Cl)c3)c2cc1OC [Tivozanib (AV-951)]	0.14	0.0745	-0.00279	-0.0876	0.0629	0.0968	0.0897	0.0763	0.0535	0.0633	0.0278	-0.222	0.0881	0.104	0.0755	0.00134	0.0499	0.0836	0.127	0.144	0.13	0.217	0.26	0.368	0.453	0.547	0.57	0.565	0.438	0.535	0.537	0.526
Nc1nccc(-c2ccc3noc(-c4ccc(Cl)cc4)c3c2)n1 [PIM-1 Inhibitor 2]	0.154	0.0795	7.17e-05	-0.0865	0.121	0.133	0.0739	0.0111	0.115	0.126	0.0578	-0.0926	0.116	0.161	0.123	0.0468	0.0725	0.102	0.129	0.208	0.106	0.208	0.188	0.253	0.465	0.59	0.607	0.604	0.451	0.536	0.524	0.507
